The nature of the experiment: probe aNog binding to arrayed compounds – biochemical, biotinylated probe, 635/667 nm fluorescence, primary screen (AID 1115).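 Note: probe is biotinylated aNog protein used at 0.15 µg/mL for 1 h at 4 C; z-score combines 667 nm fluorescence of each spot with its signal to noise.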 Conditions: small-molecule microarray, higher = more signal.
In the case of `CCOC(=O)[C@H](Cc1ccccc1)NC(=O)CCC1CC(OC(=O)NCc2cccc3ccccc23)CC2(CCCC(COC(=O)NCc3ccc4c(c3)OCO4)O2)O1` (stereo partly specified), the composite z-score was -0.299.

As to `COc1cccc([C@H]2Oc3ccc(OC)cc3C(=NO[C@@H](C)c3cc(-c4c(C)cc(C)cc4C)no3)[C@@H]2O)c1`, the composite z-score was found to be 0.0983.

With `CC(=O)OC[C@H]1O[C@H](C#CCCc2ccccc2)C=C[C@@H]1OC(C)=O`, the composite z-score is 0.0658.

Molecule `CC(C)=NO[C@@H](C)c1cn([C@H](CO)Cc2ccccc2)nn1` yielded a composite z-score of -0.35.

`COC(=O)C(C(=O)OC)C1CCCC(=O)C1` (stereo unspecified): the composite z-score is -0.0446.

As to `COC(=O)CC=C[C@@H](C)[C@@H](C=NOC[C@@H](C)[C@H](OCc1ccccc1)C(C)C)OC`, the composite z-score is -0.116.

The molecule `COc1ccc(O[C@H]2C=C[C@@H](c3ccccc3)O[C@@H]2COC(=O)NCc2cccc3ccccc23)cc1` gave a composite z-score of -0.116.

On to `CC(C)CON=C1C[C@@H](O)[C@@H](O)[C@@H]2[C@@H]3C(=O)N(C(C)(C)C)C(=O)[C@@H]3CC[C@@H]12`, for which the composite z-score was -0.158.

`CON=C(C)CCN1CCCCc2nc(C)c(C)cc21` showed a composite z-score of -0.337.

With `O=C1[C@H]2[C@H]3[C@H](O)[C@H](O)CC(=NO[C@@H]4O[C@H](CO)[C@@H](O)[C@H](O)[C@H]4O)[C@@H]3CC[C@H]2C(=O)N1C[C@@H]1CCCO1`, the composite z-score was -0.238.

Molecule `CCN1C(=O)[C@H]2[C@@H]3C(=CC[C@H]2C1=O)C(=O)[C@H]1O[C@H]1[C@H]3O` registered a composite z-score of -0.144.

In turn, `CC=CC1=C(CO)[C@H](O)[C@H]2O[C@H]2[C@@H]1O` registered a composite z-score of -0.244.

The molecule `CC(=O)OC[C@H]1O[C@H](CC=NOC[C@@H](O)[C@H]2O[C@@H]3OC(C)(C)O[C@@H]3[C@H]2O)C=C[C@@H]1OC(C)=O` displayed a composite z-score of -0.189.

Regarding `CO[C@H]1COC(=O)CC=C[C@H](C)[C@H](OC)COC(=O)[C@@H](C)NC(=O)CC=C[C@@H]1C`, the composite z-score is -0.21.

As for `C#CCCCON=C1C[C@@H](O)[C@@H](O)[C@@H]2[C@@H]3C(=O)N([C@@H](C)c4ccccc4)C(=O)[C@@H]3CC[C@@H]12`, the composite z-score was 0.167.

The molecule `C=CC[C@@H]1C=C[C@H](ON=C(C)CCN2CCCc3nc(C)c(C)cc32)[C@@H](CO)O1` came in with a composite z-score of 0.525.

Regarding `CCOC(=O)[C@H](CC(C)C)NC(=O)CCC1CC(OC(=O)NCCc2ccc(F)cc2)CC2(CCCC(COC(=O)NCCOC)O2)O1` (stereo partly specified), the composite z-score was -0.438.

Molecule `CC(CCC(=O)OC[C@H]1O[C@H](C#Cc2ccccc2)C=C[C@@H]1Oc1ccc(C)cc1)=NOC[C@@H](C)[C@H](OCc1ccccc1)C(C)C` had a composite z-score of -0.902.

`COc1ccc(O[C@H]2C=C[C@@H](c3ccccc3)O[C@@H]2CO)cc1` had a composite z-score of 0.041.

As for `CCOC(=O)CCN1C(=O)[C@H]2[C@H]3[C@H](O)[C@H](O)CC(=NOCC(C)C)[C@@H]3CC[C@H]2C1=O`, the composite z-score is -0.255.

Molecule `CO[C@H]1COC(=O)[C@H](CCSC)NC(=O)CC=C[C@@H](C)[C@H](OC)COC(=O)[C@@H](OCc2ccccc2)C=C[C@@H]1C` came in with a composite z-score of -0.483.

The molecule `CC(CCC(=O)OC[C@H]1O[C@H](C#Cc2ccccc2)C=C[C@@H]1Oc1ccc(C)cc1)=NO[C@@H](C)c1cc(-c2c(C)cc(C)cc2C)no1` gave a composite z-score of -0.118.

In turn, `CC(C)[C@@H](OCc1ccccc1)[C@H](C)C=NO[C@H](C)c1cn([C@@H]2COC[C@H]2O)nn1` came in with a composite z-score of -0.198.

`CCOC(=O)CCN1C(=O)[C@H]2[C@H]3[C@H](O)[C@H](O)CC(=O)[C@@H]3CC[C@H]2C1=O` returned a composite z-score of -0.252.

In turn, `COC(OC)[C@@H](C)[C@H](OC)[C@@H](C)[C@H](OC)c1ccccc1` showed a composite z-score of 0.108.

In turn, `C=CC[C@@H]1C=C[C@H](ON=C(C)CCN2CCCCc3nc(C)c(C)cc32)[C@@H](CO)O1` came in with a composite z-score of -0.444.

`CC(C)=CCCC(C)=CCON=C1C[C@@H](O)[C@@H](O)[C@@H]2[C@@H]3C(=O)N(Cc4ccc5c(c4)OCO5)C(=O)[C@@H]3CC[C@H]12` registered a composite z-score of -0.28.

`COc1cccc([C@H]2Oc3ccc(OC)cc3C(=NOCC[C@@H]3C=C[C@H](OC(C)=O)[C@@H](COC(C)=O)O3)[C@@H]2O)c1` registered a composite z-score of 0.197.

In the case of `COC(=O)[C@H](C)NC(=O)CCC1CC(OC(=O)NCc2ccc3c(c2)OCO3)CC2(CCCC(COC(=O)NCCC(C)C)O2)O1` (stereo partly specified), the composite z-score is -0.0047.

On to `O=C1[C@H]2CCn3c(=O)n(-c4ccccc4)c(=O)n3[C@H]2[C@H](O)[C@@H]2O[C@H]12`, for which the composite z-score was -0.0428.

`C[C@]12CCC3c4ccc(OCC5CO5)cc4CCC3C1CC[C@@H]2O` (stereo partly specified) registered a composite z-score of 0.316.

With `CCN1C(=O)[C@H]2[C@H]3[C@H](O)[C@H](O)CC(=NNC(=O)OCc4ccccc4)[C@H]3CC[C@H]2C1=O`, the composite z-score was -0.452.

Turning to `CCN1C(=O)[C@H]2[C@H]3[C@H](O)[C@H](O)CC(=NOCC=C(C)CCC=C(C)C)[C@@H]3CC[C@H]2C1=O`, the composite z-score was -0.158.

The molecule `CCOC(=O)[C@H](Cc1ccccc1)NC(=O)CCC1CC(OC(=O)NCc2cccc3ccccc23)CC2(CCCC(COC(=O)NCCc3ccccc3OC)O2)O1` (stereo partly specified) returned a composite z-score of -0.138.

`CON=C1c2cc(OC)ccc2O[C@H](c2cccc(OC)c2)[C@H]1O`: the composite z-score is -0.0211.

For `CCOC(=O)[C@H](CC(C)C)NC(=O)CCC1CC(OC(=O)NCc2ccc3c(c2)OCO3)CC2(CCCC(COC(=O)NCCC(C)C)O2)O1` (stereo partly specified), the composite z-score is -0.295.
